# Assays:
# Details in all cases: concentration: 1 μM,replicates: in singlicate; n = 1
# WNK1 = system: WNK1
# WNK2 = system: WNK2
# WNK3 = system: WNK3
# WNK4 = system: WNK4
# YANK1 = system: T1, YANK1
# T1 construct: gene STK32A
# YANK2 = system: T2, YANK2
# T2 construct: gene STK32B
# YANK3 = system: T3, YANK3
# T3 construct: gene STK32C
# YES = system: T4, YES
# T4 construct: gene YES1
# YSK1 = system: T5, YSK1
# T5 construct: gene STK25
# YSK4 = system: T6, YSK4
# T6 construct: gene MAP3K19
# 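Also: KINOMEscan kinase panel screen.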
Structure (SMILES),%Inh (WNK1) [%],%Inh (WNK2) [%],%Inh (WNK3) [%],%Inh (WNK4) [%],%Inh (YANK1) [%],%Inh (YANK2) [%],%Inh (YANK3) [%],%Inh (YES) [%],%Inh (YSK1) [%],%Inh (YSK4) [%]
C[C@@H](Oc1cc(-n2cnc3cc(-c4ccncc4)ccc32)sc1C(N)=O)c1ccccc1Cl [GSK479719],32,76,90.2,2,7,0,26,44,0,97.5
CC(C(=O)NC1CCN(c2ccnc(Nc3ccc(F)cc3)n2)C1)c1ccc(Cl)cc1 (stereo not shown) [GSK1379713],1,0,73,0,0,0,0,0,0,0
O=C(Nc1n[nH]c2cc(-c3ccco3)ccc12)C1CC1 [SB-737447],0,0,0,0,0,0,0,0,0,96.2
O=C(Nc1cccc(C(F)(F)F)c1)c1cccc(Oc2ccc3nccn3n2)c1,16,0,26,15,0,0,30,0,0,77
COc1ccc(Nc2nccc(N3CCC(NC(=O)c4cccc(C#N)c4)C3)n2)cc1 (stereo not shown) [GSK1379730],2,5,18,0,0,0,0,15,0,0
Cn1cc(-c2cccc3c(N)c(C(N)=O)nnc23)cn1,11,0,0,0,30,0,0,0,5,94.4
C[C@@H]1CCN(C(=O)N2CCCC2)C[C@@H]1N(C)c1ncnc2[nH]ccc12,6,45,0,0,15,0,0,0,0,82
Cc1nnc(-c2ccc3occ(-c4ccc(S(C)=O)cc4)c3n2)o1 (stereo not shown),0,0,0,0,0,0,16,0,7,0
Cc1cccc2c(-c3ccncc3)c(-c3ccc(F)cc3)nn12.Cl [GW461487],0,0,13,0,27,8,22,11,11,0
Cn1ccc2ncnc(Oc3ccc(NC(=O)Nc4cnn(C(C)(C)C)c4)c(Cl)c3)c21,62,0,0,3,1,11,9,0,8,34
O=C(Nc1ccccc1)c1cccc(Oc2ccc3nccn3n2)c1,4,3,8,36,0,0,0,0,0,12
COC(=O)c1cccc(NC(=O)NC2CCN(c3ccnc(NCc4ccc(F)cc4)n3)CC2)c1 [GSK1379860],10,9,18,31,0,0,0,8,0,9
CNC(=O)c1ccccc1Nc1nc(Nc2cccc(CS(C)(=O)=O)c2)ncc1C.O=CO [GSK1520489],9,79,65,29,44,0,0,99.8,45,99.8
CCOC(=O)N1CCC(n2cnc(-c3ccc(F)cc3)c2-c2ccnc(N)n2)CC1 [SB-219952],28,72,45,0,15,15,0,10,0,9
Cn1ccc2ncnc(Oc3ccc(NC(=O)Nc4cccc(C(F)(F)F)c4)c(Cl)c3)c21,0,0,0,0,0,0,13,0,0,77
Nc1nccc(-c2ccc3c(N)n[nH]c3c2)n1 [GSK1034945],6,0,3,0,21,0,9,0,17,72
COc1cccc(C2=C(Nc3cccc(Cl)c3)C(=O)NC2=O)c1 [SB-341556],20,29,19,0,5,0,11,17,0,38
Cn1ccc2ncnc(Oc3ccc(NC(=O)Nc4cc(C(C)(C)C)on4)c(Cl)c3)c21,0,20,0,0,0,5,0,3,0,99.5
CS(=O)(=O)Nc1ccc(-c2ccnc3[nH]ccc23)cc1 [GSK993273],13,14,9,0,12,0,20,8,51,96.5
